# Measured values reported in the supplement of paper PMC6555819.
# Test system: LXRb:RXRa (NR concentration 270 nM, RXRa partner concentration 90 nM)
# Test: PBM binding z-score (relative to random genomic background probes); higher = stronger binding; sequences stand for … in GC…GCGATTGACAGCGTAGAATGAAGG
# Method: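 Protein-binding microarray (Agilent 4x180K custom design, double-stranded 60-nt probes: 5' GC cap, 34-nt variable region, 24-nt constant primer region; full probe sequence given). Purified or IVT nuclear receptor:RXRα heterodimers (3:1 NR:RXRα, mostly 270:90 nM) or homodimers were incubated for 1 h in PBS with 2% milk and no ligand, then detected with Alexa488 antibodies. Fluorescence from o1-orientation probes (~5 replicates averaged) was converted to z-scores against 500 random hg19 background probes. Variable regions are seed direct-repeat (DR0–DR5) sites, all their single-nucleotide variants and half-site ablations.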
row,Sequence,PBM binding z-score
1,TATTCAGGGTCAAAGGCCAGAGTACGAATGTCGA,5.77
2,CGTCCAAGGTCATATGAGGTCAGTGAAGACAGAT,6.58
3,CGTCCAAGGTCAATGCTAGATCAGTGAAAGCATT,3.56
4,CAAACTAGGTCAAGGTCTAAGTCGGTTTGTGCCA,1.6
5,TAGCCTAGGGCATTCAGGGGCCAGTATAGAAAGC,-0.231
6,CCTACTGGGCCAAAGGTGATTGATTCCAATGCTC,0.206
7,CCTCGGAGGTCAACAGGAGGTCAGAGCTGCCAGA,5.75
8,CAAACTAGGTCACAGTGGTCAAAGTCCGTGCGTA,2.4
9,TCTAGTTGGTCTAAGGTCACACACTCGAAATGCG,4.1
10,CCTACTCGGCCAAAAAGGTCATTGATGCCGATAA,4.63
11,ACTCGGTGGACAAAGGTCAGAGCTACGCCAGTGA,2.99
12,CCTACTGGACCAAGGTCATTGATCAGTCAAAGCA,3.46
13,ATTTGTAGGTTACATCCGGGTCATTCAGGCTATG,3.54
14,TCTTGTAGGTCAATAGAGGTTAAGAAAGTGCGCT,5.11
15,AGAATGAGATTACCAAAGATCAGGGAAACGCTTG,-0.266
16,CGTCCAAGGACAATGCTAGGTCAGTGAAAGCATT,-0.0607
17,AGAATGAGGTTAAGTTCAGGGAAACAGAATACAT,2.78
18,CCTACGGGGCCACGAAAGGTCATTGATTCAGTGA,5.02
19,CCTTACGGGTCACGAGGTTGTAGCACGACGAGCG,3.44
20,AGTCAAAGTTCATCTAGGTAACATAAGATATGCT,3.93

row,Sequence,PBM binding z-score
1,CGTCCAAGGTTAAGGTCAGTGAAAGAGACTCGAA,2.62
2,TACCCTAGGTCATGGGCCAGTATACCACGCGAAC,4.07
3,CCGAGAAGGTTACGAGGGGGCATTCAGTGCGAAT,7.2
4,TATAAAGGGTCAAAGGCCAGAGTACGAATGTCGA,5.24
5,GCTGCTAGTTCAACTGATGGTCAGCTAAAGCTCG,0.0556
6,AAAACAGGGTCATCGTAGGCCAGAGTACGCACAG,4.8
7,CCTACTGGGCCAAAAAGGTCATTGATGCCGATAA,3.74
8,TAGCCTAGGTCATTCAGGGGCAAGTATAGAAAGC,4.97
9,TCTTGTAGATCGATAGAGGTTAAGAAAGTGCGCT,1.52
10,TTGCCTAGGTCATTGGGCCAGTATAGTACGCATC,2.28
11,AATACAGGGTAACTAGGCCAGAGTAGGTACGAAT,0.0448
12,CGAACTAGGTCAAAGGACATTGAAAGGCGACGTA,2.06
13,CGAACGAGGTCACCAGGACAGTGAAGAGGTTGGA,4.94
14,CCTAGCAGGCCAATCTAGGTCACTCAAGGCTTGA,1.24
15,ATATGTAGGTTAGCTGGGGTCCTTCAGACTAGGC,0.853
16,AATACAGGGTGACTAGGCCAGAGTAGGTACGAAT,0.204
17,CGAACTAGGTCATCCAGGTCAGTGAATACATTGA,2.98
18,ATATGTAGGTTACATCCGGGTCATCCAGGCTATG,2.76
19,CGAACTAGGTCGTCCAGGACAGTGAATACATTGA,0.123
20,AGAACGAGGTCACGCTGAGTTGATAGCAGAGTAG,5.24
